In PubChem BioAssay AID1159554 (Broad Institute, 2015):
In all, about 94,000 compounds went through this assay and about 2,100 (2.2%) were called active. Many of the other results were omitted from the sample, so actives are more common in it than they were. A number with no mark means an inactive call. Rule as the data show it: active = activity change below about -80%; inconclusive = no clear call, values can overlap the other calls; inactive = above that.

Assay: Dd2 malaria parasite growth inhibition – SYBR Green fluorescence, single dose replicates, primary screen (AID 1159554)
Conditions: P. falciparum Dd2 growth, 72 h, at 10 µM, stronger effect = lower value

Row | SMILES | activity change
1 | CCCC(=O)N1CCC2(CC1)CN(C(=O)C1CCCCC1)[C@@H](CO)c1[nH]c3cc(OC)ccc3c12 | -78%
2 | C[C@H](CO)N1C[C@H](C)[C@H](CN(C)Cc2ccc(C(=O)Nc3ccccc3N)cc2)Oc2ccc(NS(C)(=O)=O)cc2C1=O | -28.4%
3 | C[C@@H]1CN([C@@H](C)CO)C(=O)c2c(c3ccccc3n2C)-c2ccccc2CO[C@@H]1CN(C)S(=O)(=O)c1cccs1 | -57.7%
4 | COc1ccc2c3c([nH]c2c1)[C@H](CO)N(Cc1cccc(F)c1)CC31CCN(CC2CC2)CC1 | -83.2% (active)
5 | Cc1ccccc1S(=O)(=O)N1CC(=O)N2[C@H](CO)[C@@H](c3ccc(C#Cc4ccccc4)cc3)[C@H]2C1 | -22.9%
6 | C/C=C/c1ccc([C@@H]2[C@H](CO)N(CC3CCCC3)C23CN(C(=O)CC)C3)cc1 | -53.8%
7 | CCCNC(=O)N(C)C[C@H]1Oc2cc(-c3ccncc3)ccc2S(=O)(=O)N([C@H](C)CO)C[C@H]1C | 70.9%
8 | C[C@@H]1CN([C@@H](C)CO)C(=O)c2cc(NC(=O)Nc3cccc4ccccc34)ccc2O[C@@H](C)CCCCO[C@@H]1CN(C)S(=O)(=O)c1ccc(Cl)cc1 | -85.2% (active)
9 | COc1ccc(NC(=O)N(C)C[C@H]2OCCCC[C@H](C)Oc3ccc(NS(=O)(=O)c4ccc(Cl)cc4)cc3C(=O)N([C@@H](C)CO)C[C@H]2C)cc1 | -68.7%
10 | COc1ccc(NC(=O)Nc2ccc3c(c2)C(=O)N([C@H](C)CO)C[C@@H](C)[C@H](CN(C)Cc2ccc(Cl)c(Cl)c2)OCCCC[C@@H](C)O3)cc1 | -83.8% (active)
11 | C[C@H](CO)N1C[C@H](C)[C@@H](CN(C)Cc2ccc(C(=O)Nc3ccccc3N)cc2)Oc2c(NC(=O)c3ccc(-c4nccs4)cc3)cccc2C1=O | -90% (active)
12 | O=C(N[C@@H]1C=C[C@H](CC(=O)N2CCOCC2)O[C@H]1CO)c1ccccn1 | 34%
13 | CN(C)CC(=O)Nc1ccc2c(c1)[C@@H]1C[C@H](CC(=O)NCc3ccc(-c4ccccc4)cc3)O[C@@H](CO)[C@@H]1O2 | -1.93%
14 | COCC(=O)N1CCC2(CC1)CN(Cc1ccccc1Cl)[C@H](CO)c1c2c2ccc(OC)cc2n1C | -60.4%
15 | COc1ccc(NC(=O)Nc2ccc3c(c2)C(=O)N([C@H](C)CO)C[C@H](C)[C@H](CN(C)Cc2ccncc2)OCCCC[C@H](C)O3)cc1 | 29.4%
16 | CCCNC(=O)N(C)C[C@H]1Oc2ncc(-c3ccc(F)cc3)cc2C(=O)N([C@H](C)CO)C[C@H]1C | 0.175%
17 | COc1ccccc1-c1ccc2c(c1)O[C@H](CN(C)S(=O)(=O)c1ccc(C)cc1)[C@@H](C)CN([C@H](C)CO)S2(=O)=O | -80.6% (active)
18 | C[C@H](CO)N1C[C@H](C)[C@H](CN(C)C(=O)C2CCCCC2)Oc2ncc(C#CC3CC3)cc2C1=O | -16.5%
19 | C[C@H]1CN([C@@H](C)CO)C(=O)Cc2cc(NC(=O)Nc3ccc4c(c3)OCO4)ccc2O[C@H]1CN(C)Cc1ccc(C(=O)Nc2ccccc2N)cc1 | -81.3% (active)
20 | C[C@@H]1CCCCO[C@H](CN(C)Cc2ccc(Cl)c(Cl)c2)[C@@H](C)CN([C@@H](C)CO)C(=O)c2cc(NC(=O)Nc3ccccc3)ccc2O1 | -83% (active)

Row | SMILES | activity change
21 | O=C(Nc1cc(F)ccc1F)N1CC(=O)N2[C@H](CO)[C@@H](c3ccc(-c4cccnc4)cc3)[C@@H]2C1 | -15.2%
22 | CC(C)NC(=O)Nc1ccc2c(c1)C(=O)N([C@@H](C)CO)C[C@@H](C)[C@@H](CN(C)C(=O)Nc1ccc(C(F)(F)F)cc1)OCCCC[C@H](C)O2 | -63.3%
23 | CCC(=O)Nc1ccc2c(c1)C(=O)N(C)C[C@H](OC)[C@H](C)CN(C(=O)c1ccccn1)[C@@H](C)CO2 | 15.8%
24 | COc1ccc(-c2ccccc2[C@H]2[C@@H](CO)N(C(=O)C3CCC3)[C@H]2C#N)cc1 | 17.9%
25 | COCC(=O)N1CC2(C1)[C@@H](c1ccc(-c3cccc(F)c3)cc1)[C@@H](CO)N2C(=O)COC | 13.9%
26 | CO[C@H]1CN(C)C(=O)c2ccc(NC(=O)C3CC3)cc2OC[C@H](C)N(C(=O)CN2CCOCC2)C[C@@H]1C | 26.1%
27 | C[C@@H]1CN([C@@H](C)CO)C(=O)c2cccc(NC(=O)Nc3ccc(F)cc3)c2O[C@@H]1CN(C)C(=O)Nc1ccccc1 | -36.1%
28 | COCC(=O)Nc1ccc2c(c1)OC[C@H](C)N(Cc1ccccc1)C[C@H](C)[C@@H](OC)CN(C)C2=O | -12.2%
29 | N#C[C@@H]1[C@H](c2ccccc2-c2ccc(F)cc2)[C@@H](CO)N1c1ncc(-c2ccccc2)s1 | 27.4%
30 | CCCNC(=O)N1[C@H](CO)[C@H]2c3ccccc3N(C(=O)Nc3cccc(Cl)c3)C[C@H]21 | 6.16%
31 | C[C@H](CO)N1C[C@H](C)[C@@H](CN(C)S(C)(=O)=O)OCCCC[C@H](C)Oc2ccc(NC(=O)Nc3cccc4ccccc34)cc2C1=O | 11.4%
32 | C[C@@H]1CN([C@@H](C)CO)C(=O)c2cccc(NS(=O)(=O)c3cccs3)c2O[C@@H]1CN(C)CC1CC1 | 18.4%
33 | CC(C)NC(=O)N(C)C[C@@H]1OCCCC[C@@H](C)Oc2ccc(NC(=O)CCCN(C)C)cc2C(=O)N([C@@H](C)CO)C[C@@H]1C | -5.33%
34 | C/C=C/c1cnc2c(c1)C(=O)N([C@H](C)CO)C[C@@H](C)[C@H](CN(C)Cc1cccc(C(=O)O)c1)O2 | 27.8%
35 | CCS(=O)(=O)N1CC2(C1)CN(S(=O)(=O)c1ccccc1)[C@H](CO)c1c2c2ccc(OC)cc2n1C | -29.8%
36 | C[C@@H]1CN([C@@H](C)CO)S(=O)(=O)c2ccc(/C=C/c3ccccc3)cc2O[C@H]1CN(C)C(=O)C1CC1 | -88.7% (active)
37 | COc1ccc2c3c([nH]c2c1)[C@@H](CO)N(C(=O)NC(C)C)CC31CN(C(=O)C2CCCC2)C1 | 12.7%
38 | CCC(=O)Nc1ccc2c(c1)OC[C@H](C)N(C(=O)Cc1cccnc1)C[C@@H](C)[C@@H](OC)CN(C)C2=O | 8.05%
39 | CO[C@H](CN(C)C(=O)c1ccc2c(c1)OCO2)[C@H](C)CN([C@@H](C)CO)S(=O)(=O)c1ccc(Cl)cc1 | 10.7%
40 | CCNC(=O)[C@H]1[C@H](CO)[C@H]2Cn3c(ccc(C4=CCCC4)c3=O)[C@@H]1N2S(=O)(=O)c1cn(C)cn1 | 21.7%

Row | SMILES | activity change
41 | CCCC(=O)N1CC2(CN(C(=O)NC(C)C)C2)c2c([nH]c3cc(OC)ccc23)[C@@H]1CO | 16.5%
42 | COCC(=O)N1[C@H](CO)[C@@H](c2ccccc2)C12CN(Cc1cc(F)ccc1F)C2 | -89% (active)
43 | COCC(=O)Nc1ccc2c(c1)C(=O)N(C)[C@@H]1CC[C@@H](CC(=O)NCc3cccc(F)c3)O[C@@H]1CO2 | 5.24%
44 | C[C@@H]1CCCCO[C@H](CN(C)C(=O)Nc2cccc3ccccc23)[C@@H](C)CN([C@@H](C)CO)C(=O)c2cc(NC(=O)Nc3ccc(F)cc3)ccc2O1 | -88.2% (active)
45 | Cc1ccc(S(=O)(=O)N[C@@H]2CC[C@@H](CC(=O)O)O[C@@H]2CO)cc1 | 10.2%
46 | C[C@@H]1CN([C@@H](C)CO)S(=O)(=O)c2ccc(C#Cc3ccc(F)cc3)cc2O[C@H]1CN(C)S(C)(=O)=O | -67.9%
47 | COc1ccc(C#Cc2ccc([C@H]3[C@@H](CO)N4CCCCN(C(=O)Nc5ccccc5)C[C@H]34)cc2)cc1 | -69.3%
48 | CNC[C@H]1Oc2cc(C#Cc3ccccn3)ccc2S(=O)(=O)N([C@H](C)CO)C[C@@H]1C | -6.84%
49 | COc1cccc(NC(=O)C[C@H]2CC[C@@H]3[C@@H](COc4ccc(NC(=O)C5CCOCC5)cc4C(=O)N3C)O2)c1 | 15.2%
50 | CN1C(=O)c2cc(NC(=O)c3cccc(F)c3)ccc2OC[C@H]2O[C@@H](CC(=O)NCc3ccccc3Cl)CC[C@@H]21 | -47.4%
51 | CC(=O)N1[C@H](CN(C)S(=O)(=O)c2ccccc2)[C@H](c2ccccc2)[C@@H]1CO | 4.68%
52 | CN(C)CC(=O)N[C@@H]1CC[C@H](CC(=O)O)O[C@H]1CO | 14.9%
53 | C[C@@H]1CN([C@H](C)CO)C(=O)c2cccc(NC(=O)c3cnccn3)c2O[C@@H]1CN(C)Cc1ccc(C(=O)Nc2ccccc2N)cc1 | -88.3% (active)
54 | O=C1CN(S(=O)(=O)Cc2ccccc2)C[C@@H]2[C@@H](c3ccc(C#Cc4ccccc4)cc3)[C@@H](CO)N12 | -68.4%
55 | CC(=O)N(C)C[C@H]1Oc2cc(C#Cc3ccccc3F)ccc2S(=O)(=O)N([C@@H](C)CO)C[C@H]1C | -22.1%
56 | COc1ccc2c3c([nH]c2c1)[C@H](CO)N(C(=O)c1ccccc1)CC31CCN(S(=O)(=O)c2cccs2)CC1 | 23.2%
57 | CC(C)C#Cc1ccc([C@H]2[C@@H](CO)N3C(=O)CN(C(=O)Cc4ccccc4)C[C@H]23)cc1 | -68.7%
58 | COc1ccc2c3c(n(C)c2c1)[C@@H](CO)NCC31CN(S(=O)(=O)c2cccc(C)c2)C1 | -18.8%
59 | CC(C)C(=O)Nc1ccc2c(c1)C(=O)N(C)[C@H]1CC[C@H](CC(=O)NCc3ccc(F)cc3)O[C@H]1CO2 | -8.71%
